Test results taken from PubChem BioAssay (NCI).
About 83,000 compounds went through this panel and 20% of them were active in at least one assay; those are over-represented in the sample as a whole.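 Testing used 96-well plates and a 48-hour single-concentration exposure. Example: -40 means 40% of the starting cells died.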 A number with no mark means an inactive call. Active and inactive are the calls of the source. How the source made its calls: active means growth percent below 10; inactive means the rest.

Tests used:
Assay in all cases: NCI-60 one-dose screen, 48 h (100 = growth as untreated, 0 = no growth, -100 = all killed)
Conditions in all cases: 10 µM unless noted
[1] = test system: HCT-15 colon
[2] = test system: HT29 colon
[3] = test system: SNB-75 CNS
[4] = test system: SNB-19 CNS
[5] = test system: U251 CNS
[6] = test system: PC-3 prostate
[7] = test system: SK-MEL-5 melanoma
[8] = test system: UACC-62 melanoma
[9] = test system: SK-MEL-28 melanoma

Structure (SMILES)	growth [1]	growth [2]	growth [3]	growth [4]	growth [5]	growth [6]	growth [7]	growth [8]	growth [9]
C#Cc1cccc(NC(=O)C2CCCN(C(=O)CCl)C2)c1 (stereo not drawn)	25.2% [8.25 µM]	83.9% [8.25 µM]	91.9% [8.25 µM]	85.7% [8.25 µM]	72% [8.25 µM]	96.2% [8.25 µM]	19.4% [8.25 µM]	44.2% [8.25 µM]	102% [8.25 µM]
Cn1cc(-c2csc(-c3cn(C(=O)OC(C)(C)C)c4ccccc34)n2)c2cccnc21	52.4%	13%	57.7%	83.3%	61.7%	48.5%	64%	62.1%	79.2%
CC1(C)C(=O)/C(=C\c2ccccn2)C[C@]2(C)[C@H]3CC[C@@H]4[C@@H](C(=O)/C=C/c5ccccn5)CC[C@@]4(C)[C@]3(C)CC[C@@H]12	-31% (active)	-13.6% (active)	-3.97% (active)	4.66% (active)	-80.5% (active)	9.61% (active)	-82.5% (active)	-54.2% (active)	-32.1% (active)
Cc1ccc(S(=O)(=O)Nc2ccc(-c3cc(-c4cccc(F)c4)c(C#N)c(N)n3)cc2)cc1	-23.3% (active)	-7.07% (active)	-11.7% (active)	51.4%	22.6%	18.6%	28.4%	-6.88% (active)	-33.3% (active)
Cn1c(/C(C#N)=C/c2ccc3ccccc3c2)cc2ccccc21	5.67% (active)	21.8%	15.3%	23.9%	34.1%	28.8%	-26.7% (active)	18.7%	63.4%
CCOC(=O)c1ccc2c(c1)[n+](=O)c(C(=O)C1CCCS1)c(C(F)(F)F)n2[O-] (stereo not drawn)	-72% (active)	-82.4% (active)	-100% (active)	-77.4% (active)	-100% (active)	-75.4% (active)	-96.9% (active)	-80.4% (active)	-93.6% (active)
Cc1nc([P+](c2ccccc2)(c2ccccc2)c2ccccc2)c(Sc2sc(-c3ccccc3)nc2[P+](c2ccccc2)(c2ccccc2)c2ccccc2)o1	30.2%	4.54% (active)	-3.87% (active)	16.2%	14.3%	3.44% (active)	-17.1% (active)	19.2%	54.5%
COc1ccc2[nH]cc(-c3nc(-c4c[nH]c5ncccc45)cs3)c2c1	-34.8% (active)	12.1%	19.5%	77.4%	34.8%	44.2%	48.2%	50.4%	69.9%
O=C1/C(=C\c2ccc(Br)o2)SC(=S)N1CCc1ccc(O)cc1	72.1%	114%	65.6%	88.1%	96.5%	77.2%	99.2%	64%	55.3%
O=c1c(CNc2ccc(S(=O)(=O)Nc3nccs3)cc2)coc2ccccc12	99.9%	101%	73.8%	95.4%	95.4%	107%	98.3%	97.9%	121%
C[C@@H](Oc1ccc(C(=O)NS(=O)(=O)C(C)(C)C)cc1C(F)(F)F)c1ccc(Oc2ccccc2)cn1	23.8%	34.6%	-9.43% (active)	20%	25.6%	47.5%	23.2%	18%	47.1%
Cc1ccc(-c2nc([P+](c3ccccc3)(c3ccccc3)c3ccccc3)c(N3C[C@H]4C[C@H](C3)c3cccc(=O)n3C4)o2)cc1	86.8%	92.3%	74.6%	64.1%	58.8%	82.7%	68%	54.5%	62%
OCC1OC(n2cnc3c(Cl)ncnc32)CC1O (stereo not drawn)	95.6%	107%	102%	96.1%	99.2%	88.9%	106%	101%	110%
C/C(Cc1ccc(Cl)cc1)=C(/c1ccc(Cl)cc1)c1ccc(OCCN2CCCC2)cc1	28.3%	22.1%	78.2%	89.8%	58.3%	65.4%	93.1%	95.6%	98.2%
COc1ccc(CCN2C(=O)C(C)(C)SC2=S)cc1OC	101%	105%	76.8%	96.4%	100%	98.4%	99.5%	92.7%	102%
CCOc1ccc(NC(=O)c2ccoc2COc2ccccc2)cc1	101%	107%	107%	95.3%	99.4%	95.7%	99.1%	79.8%	101%
C#CCN=C[C@]12CC[C@@H](C(=C)C)[C@@H]1[C@H]1CC[C@@H]3[C@@]4(C)CCC(=O)C(C)(C)[C@@H]4CC[C@@]3(C)[C@]1(C)CC2	53.2%	55.7%	120%	79%	62.1%	24.5%	25.3%	37.7%	81.6%
O=C(NO)c1ccc(Cn2c(=O)n(-c3ccccc3)c(=O)c3ccccc32)cc1	39.6%	41%	20.9%	33.4%	-3.66% (active)	-7.98% (active)	16.5%	-24.6% (active)	-1.55% (active)
Cc1cccc2c1NC(=O)[C@@]21[C@H](C(=O)c2ccccc2)[C@]2(C(=O)Nc3ccccc32)[C@H]2CCCN21	9.8% [100 µM] (active)	3.18% [100 µM] (active)	-25.4% [100 µM] (active)	-5.94% [100 µM] (active)	1.7% [100 µM] (active)	21.7% [100 µM]	31% [100 µM]	22.5% [100 µM]	46.4% [100 µM]
N=c1c(S(=O)(=O)c2ccccc2)cc2c(=O)n3ccccc3nc2n1C1CCCC1	86.2%	117%	61.1%	90.3%	85.9%	85%	84.2%	80.2%	102%
O=C(O)c1cccc2c1C(=O)N(c1ccc3c(c1)Cc1ccccc1-3)C2=O	108%	99.9%	91.6%	111%	111%	97.6%	110%	112%	110%
COc1cc(OC)c2c(c1)c1nc3cc(C)c(C)cc3nc1n2CCN(C)C	77.2%	85.8%	74.6%	89.1%	90.9%	85.3%	94.4%	94.3%	104%
CCN1CCN(C(=O)[C@]23CCC(C)(C)C[C@@H]2C2=CC[C@@H]4[C@@]5(C)C/C(=C/c6cccnc6)C(=O)C(C)(C)[C@@H]5CC[C@@]4(C)[C@]2(C)CC3)CC1	13.7%	10.6%	45.3%	48.3%	-88.1% (active)	17.2%	-91% (active)	26.6%	41.7%
COc1ccc2nc(-c3cc(-c4cc(OC)c(OC)c(OC)c4)n[nH]3)[nH]c2c1	15.1%	42.7%	-2.76% (active)	50.1%	39.3%	-22.8% (active)	-92.9% (active)	-53.6% (active)	-17.6% (active)
COc1cc2nc(Cl)nc(Nc3cccc(C(=O)/C=C/c4ccc(Cl)cc4)c3)c2cc1OC	2.93% (active)	19.6%	81.3%	54.6%	50.7%	56%	83.9%	62.8%	74.2%
COc1ccc(/C=C2\N=C(c3ccccc3)N(c3cc(OC)c(OC)cc3C(=O)N3N=C(C)CC3=O)C2=O)cc1	90%	99.7%	87.6%	99.5%	102%	89.4%	77.3%	65.5%	95.2%
Cc1cc(C)nc(NC(N)=NCCc2ccccc2)n1	55%	13.5%	23.7%	46.8%	31.6%	37.7%	22%	38%	33.8%
